Screening data from PubChem.
Gli-Sufu antag: Gli-Sufu pathway antagonists, primary screen, luciferase luminescence, Sufu-KO-LIGHT cells, uHTS; AID 588413, 2011; inhibition, % at 5 µM; hit rate 0.74% among 340,000; Sufu-KO-LIGHT fibroblasts, Gli luciferase reporter luminescence;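 active = inhibition above about 55%, limit read from the data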;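 note: 0% = DMSO-treated cells and 100% = wells with medium but no cells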
Mdm2-MdmX inh: inhibitors of human Mdm2-MdmX association, primary screen, cell-based, luminescence, split luciferase, SaOS-2, uHTS; Protein Mdm4 (Homo sapiens) + E3 ubiquitin-protein ligase Mdm2 (Homo sapiens), …; SaOS-2 split-luciferase Mdm2/MdmX complementation; inhibition, % at 8 µM; hit rate 3% among 330,000;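 active = inhibition of at least 50% at 8 µM in the primary screen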
697 NFkB inh: inhibitors of PMA/ionomycin-induced NF-kB reporter, 697 cells, primary screen, B-cell NF-kB inhibitor project, cell-based, luminescence, uHTS; 697 B-cell NF-kB luciferase reporter, 16 h; inhibition, % at 4 µM; hit rate 0.33% among 330,000; AID 435022, 2010; in the data active = inhibition above about 35%
aSyn UTR inh: MLPCN primary screen, SNCA 5' untranslated region; alpha-synuclein 5'UTR reporter, inhibitor activity; inhibition, % (tested at 7.5 µM); hit rate 0.82% among 300,000; in the data active = inhibition above about 60%;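 note: H4 neuroglioblastoma cells stably carrying SNCA 5'UTR luciferase fusion; 0% = DMSO wells and 100% = positive control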
CSC inhib: cancer stem cell viability inhibitors, primary screen, luminescence; AID 2717, 2010; hit rate 1.1% among 300,000; cancer stem cell-like cells viability; inhibition, % at 7.5 µM; in the data active = inhibition above about 75%; tested in HMLE shEcad cells
Jurkat NFkB inh: inhibitors of induced NF-kB luciferase reporter, primary screen, TCR NF-kB activation inhibitor project, cell-based, luminescence, uHTS; AID 435003, 2010; inhibition, % at 4 µM; Jurkat, PMA/ionomycin-induced NF-kB luciferase reporter; hit rate 0.53% among 330,000; in the data active = inhibition above about 50%
Mdm2-MdmX conf: Mdm2-MdmX complex disruptors, retested hits, confirmation, luminescence, single concentration; shares compounds with Mdm2-MdmX inh; Mdm2-MdmX binding, luminescent assay; inhibition, % at 8 µM; hit rate 55% among 10,000; in the data active = inhibition above about 40%
Full FLuc ctr: full-length luciferase signal inhibition, confirmation, counter-screen for Mdm2/MdmX interaction inhibitor project, cell-based, single concentration, SaOS-2; shares compounds with Mdm2-MdmX inh; SaOS-2 full-length luciferase counterscreen, luminescence; inhibition, % at 8 µM; hit rate 77% among 6,200;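 active = mean inhibition at 8 µM reaching about 37%, which flags the compound as non-specific, limit read from the data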;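 note: p53-null SaOS-2 cells with luciferase driven by a doxycycline-inducible promoter; compound on cells about two nights before reading with doxycycline added after day one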
* hit, by the source's call; ? = inconclusive; · = no result shown. Most compounds without a hit are left out; they make up all but 4.5% or so of the library.

SMILES | Gli-Sufu antag | Mdm2-MdmX inh | 697 NFkB inh | aSyn UTR inh | CSC inhib | Jurkat NFkB inh | Mdm2-MdmX conf | Full FLuc ctr
COC(=O)[C@@]1(Cc2ccc(OC)cc2)[C@@H]2[C@@H](CC(=O)[C@H]2CC(=O)C(=O)N(C)C)CN1C(=O)c1ccccc1 | -23 | 9 | 14 | 5 | 1 | 5 | · | ·
CCc1ccc(-n2c(SCC(=O)c3ccc4c(c3)NC(=O)CO4)nc3ccccc3c2=O)cc1 | 38 | 64* | -50 | -5 | 22 | -8 | -4 | ·
CCOC(=O)c1[nH]c(C)c(C(=O)N2CCc3ccccc32)c1C | 48 | 63* | -6 | 90* | 47 | 48 | 57* | 82*
COc1ccc(Cl)cc1Nc1nc2ccc(C)cc2n2cnnc12 | 46 | 55* | -4 | 15 | -4 | -12 | 31 | ·
O=C(Cc1csc(Nc2nc(=S)[nH]c3ccccc23)n1)NCc1ccccc1Cl | 5 | 92* | -9 | -1 | · | 5 | -11 | ·
O=C(/C=C/c1cccnc1)c1cc(F)ccc1O | 6 | 6 | 8 | -42 | 0 | 14 | · | ·
COC(=O)c1ccc2c(=O)n(Cc3ccco3)c(SCC(=O)Nc3ccc(C)c(Cl)c3)nc2c1 | 12 | 68* | 11 | 12 | 21 | 0 | 16 | ·
COc1ccc(/C=C2\SC(=S)N(CCCC(=O)N3CCOCC3)C2=O)cc1 | 9 | 30 | 31 | ? | -6 | 5 | · | ·
CNCc1ccccc1Sc1cc(O)ccc1O | 10 | 91* | -26 | · | · | 9 | 19 | ·
COc1ccccc1N1CCN(C2CCCN(C(=O)CCC(C)=O)C2)CC1 (stereo not drawn) | 2 | 10 | 9 | 4 | -3 | -15 | · | ·
CC(=O)n1c(=O)oc2ccccc21 | 8 | -16 | 17 | 2 | -1 | 4 | · | ·
O=C(N/N=C(\Cc1ncc[nH]1)c1ccccc1)c1cccnc1 | 37 | 54* | 9 | · | 100* | -6 | 64* | 33
COc1ccc(C(=O)N/N=C/c2ccccc2C(=O)O)cc1OC | 8 | -6 | -29 | 8 | -7 | -3 | · | ·
CN(C)CCCNc1ncnc2c1c(-c1ccccc1)cn2-c1ccccc1 | 26 | 61* | -17 | -35 | 15 | 5 | 42* | 89*
Clc1cccc(Cl)c1Cn1cnc2c(N3CCCCCC3)ncnc21 | -2 | 79* | -247 | 50 | 50 | -8 | 24 | ·
COc1ccc(-c2cc(-c3ccc(O)cc3)nc(N)c2C#N)cc1OC | 1 | 59* | 23 | 10 | 12 | 0 | 42* | 100*
O=C(Nc1ccc(CN2CCS(=O)(=O)CC2)cc1)c1ccc(C(F)(F)F)cc1 | 5 | 51* | -46 | 3 | -2 | 38 | 8 | ·
COC(=O)[C@@H](NC(=O)O[C@@H]1C(=O)c2cc(Br)ccc2O[C@H]1c1cccc(OC)c1)C(C)C | · | 23 | 13 | 13 | 11 | 6 | · | ·
C=CCCN(Cc1ccccc1)S(=O)(=O)c1cc(Br)ccc1Br | 9 | 43 | 26 | · | 43 | 8 | · | ·
NS(=O)(=O)c1ccc(N/N=C/c2cn(-c3ccccc3)nc2-c2ccccc2)c([N+](=O)[O-])c1 | 12 | 84* | -30 | -121 | 140* | -5 | 14 | ·
